Compound activity (PubChem BioAssay)
The list is not random: actives were taken first. Their share in the collection is about 4.8%.
ssDAF-12 act: activates DAF-12 receptor from parasite S. stercoralis | HEK293 ssDAF-12/GRIP1 lit1-tk-luc reporter, luminescence; % of 3 µM dafachronic acid response | activation, % at 6.8 µM | 370,000 compounds, 1% hits | AID 652126;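 active = activation above the mean over all tested compounds plus 3 SD, cut at about 0.9% in these data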;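 also: 0% = DMSO-only wells and 100% = 3 µM delta7-dafachronic acid wells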
DAX1 inh-1: NR0B1 (DAX1) inhibition | P51843 | HEK293 Gal4-DAX1 luciferase reporter, luminescence | inhibition, % at 6.75 µM | 340,000 compounds, 0.99% hits;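 active = inhibition above the mean over all tested compounds plus 3 SD, cut at about 4.2% in these data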;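 also: 0% = DAX1-transfected cells with DMSO and 100% = empty-vector control cells with DMSO; inhibition shows as a rise in luminescence from relieved DAX1 repression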
Target sequence (P51843 207-470 limits assumed): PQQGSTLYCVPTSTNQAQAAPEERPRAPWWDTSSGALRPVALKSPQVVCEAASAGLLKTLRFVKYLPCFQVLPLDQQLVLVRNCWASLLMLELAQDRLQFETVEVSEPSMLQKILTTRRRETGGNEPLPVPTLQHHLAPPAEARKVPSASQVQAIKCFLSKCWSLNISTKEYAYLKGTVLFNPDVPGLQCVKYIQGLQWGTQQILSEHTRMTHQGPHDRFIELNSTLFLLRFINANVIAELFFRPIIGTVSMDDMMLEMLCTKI
DAX1 inh-2: blocks DAX1 repression of SF-1 activated StAR promoter; HEK293T StAR-luciferase reporter, SF-1/DAX-1 repression relief; inhibition, % at 6.8 µM; 370,000 compounds, 1.1% hits; AID 652010;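 active = inhibition above the mean over all tested compounds plus 3 SD, cut at about 3.6% in these data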;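 also: 0% = DAX-1 cells with DMSO and 100% = cells lacking DAX-1 with DMSO; higher inhibition means more luminescence from relief of DAX-1 repression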
hgDAF12 agonist: hgDAF-12 agonism, primary luciferase screen | 370,000 compounds, 1.8% hits | HEK293 GAL4-hgDAF12 UAS-luciferase reporter, agonist luminescence; normalized to butyrate control | activation, % at 6.8 µM;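 active = activation above a cutoff set at the mean of all screened compounds plus 3 SD, cut at about 10% in these data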;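 also: 0% = DMSO wells and 100% = sodium butyrate wells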
SMARCA2 activ: activators of SMARCA2 function; activation, % at 9.1 µM; 370,000 compounds, 1% hits; MG213 cells, MMTV-luciferase reporter, dexamethasone, overnight; in the data active = activation above about 7.8%;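 also: 0% = vehicle wells and 100% = reference activator wells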
hcDAF12 agonist: H. contortus DAF-12 activation, primary screen; HEK293 hcDAF-12 lit1-tk-luc reporter, luminescence; 0% DMSO, 100% Δ7-dafachronic acid; 370,000 compounds, 1.4% hits; activation, % at 6.8 µM;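 active = activation above the mean of all tested compounds plus 3 SD, cut at about 5.5% in these data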;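 also: 100% = response to 3 µM Δ7-dafachronic acid high control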
hgDAF12 ag: confirmation of H. glycines DAF-12 agonists; activation, % at 6.8 µM; 3,300 compounds, 80% hits; AID 743050; shares compounds with hgDAF12 agonist; HEK293 GAL4-hgDAF12 luciferase reporter, agonist mode; percent of butyrate response;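 active = mean activation over triplicate wells above the hit cutoff derived from the earlier primary screen, cut at about 11% in these data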;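 also: 0% = DMSO low control and 100% = 2 mM sodium butyrate high control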
LXRb DAF12 ctr: activates human LXR-beta, counter-screen for DAF-12 agonists. HEK293 Gal4-LXR luciferase reporter, 24 h. 3,300 tested, under 10 active. activation, % at 6.8 µM. shares compounds with hgDAF12 agonist;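 active = mean activation of the triplicate above a set limit carried over from the primary screen, none filed active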
Numbers without * were called inactive; . = not tested or not shown.

SMILES	ssDAF-12 act	DAX1 inh-1	DAX1 inh-2	hgDAF12 agonist	SMARCA2 activ	hcDAF12 agonist	hgDAF12 ag	LXRb DAF12 ctr
COc1ccc(/C=C/c2nc(-c3ccccc3O)n(-c3ccccc3)n2)cc1	-1	1	1	-1	-1	-1	.	.
CN(C(=O)c1cccc(NC(=O)Cc2ccc(NC(=O)C3CCN(C(=O)C4CCCC4)CC3)cc2)c1)C1CCC1	-1	2	0	0	-2	0	.	.
N#CCC[C@H]1CC[C@]2(CCCN(Cc3cccc4ccccc34)C2)O1	-1	.	0	0	-5	1	.	.
c1cnc2ccc(-c3ccc4ncccc4c3)cc2c1	-1	4	3.8*	14*	2	5	17*	1
CCC(=O)c1ccc(OCc2ccccc2)c(OC)c1	0	4.7*	4	14*	1	3	10	1
COc1ccc(-n2ncc3c(N4CCC(C(N)=O)CC4)ncnc32)cc1	0	3	3	14*	6	5	15*	1
COc1ccc(NC(=O)C2=Cc3cccc(OC)c3OC2)cc1	-1	2	2	15*	7.8*	0	10	0
COc1ccc(-c2nnc(-c3ccc(C)cc3)o2)cc1	1	3	2	8	3	3	.	.
CSc1nc2ccc(NC(=O)c3ccco3)cc2s1	-1	2	2	18*	4	4	11*	1
O=C(O)c1ccc(N/N=C/c2ccc(-c3ccc(Br)cc3)o2)cc1	-1	1	1	5	-1	1	.	.
CC(C)C[C@H](NC(=O)N1CC(=O)Nc2ccccc21)C(=O)N[C@H](Cc1c[nH]c2ccccc12)C(=O)O	0	3	1	1	-3	4	.	.
CC1CCN(CCCCOc2ccc(Cl)cc2)CC1	.	1	.	.	.	.	.	.
O=C(COc1cc(Cl)c(Cl)cc1Cl)Nc1cccc(O)c1	0	3	1	17*	3	5	18*	1
COc1ccc(NC(=O)c2oc3ccccc3c2C)c(OC)c1	0	0	0	3	2	2	.	.
COCCn1c(C)cc(C(=O)Cn2nc(C(=O)O)c3ccccc3c2=O)c1C	0	1	4	14*	4	1	12*	0
Cc1cccc(N(C(=O)Nc2ccccc2)C2=NCC(C)S2)c1 (configuration not stated)	-1	4	1	15*	1	2	4	0
C[C@@H]1ON(C)[C@H]2C[C@H]3c4cc(-c5cc6ccccc6o5)ccc4CCN3C[C@@H]12	0	.	3.7*	13*	6	2	8	0
Cc1ccnc(N=Cc2nc(-c3ccccc3Br)oc2O)c1	1	0	2	15*	4	0	6	0
COc1ccc(-c2nc3cc([N+](=O)[O-])ccc3o2)cc1	0	6.2*	2	14*	3	2	17*	1
CC(=O)c1cc(-c2ccccc2)c(=O)n2c1CCC2	-1	.	0	1	0	1	.	.
O=C(NCc1cccs1)c1cc(-c2cccs2)on1	-1	1	1	15*	2	2	15*	0
Cn1ccsc1=NC(=O)c1ccc(S(C)(=O)=O)cc1	-1	2	0	2	1	-1	.	.
Cc1ccc2nc(-c3ccc(NC(=O)CSc4nnc(-c5cccc(Cl)c5)n4Cc4ccco4)cc3)sc2c1	0	.	1	21*	-4	6.3*	17*	1
Cc1ccc(NC(=O)Nc2cccc(F)c2)nc1	0	4.8*	1	13*	5	2	14*	1
COc1ccc(-c2cn3nc(SCC(=O)NC4CCCCC4)ccc3n2)cc1	0	2	2	15*	6	4	15*	1
SMILES	ssDAF-12 act	DAX1 inh-1	DAX1 inh-2	hgDAF12 agonist	SMARCA2 activ	hcDAF12 agonist	hgDAF12 ag	LXRb DAF12 ctr
COC(=O)[C@]12C[C@H](CC(=O)N3CCOCC3)C(=O)N(Cc3ccco3)C1=C[C@H](C(C)(C)C)O[C@@H]2C	0	.	3	0	2	2	.	.
Cc1ccc(F)cc1NC(=O)/C=C/c1ccc(S(=O)(=O)N2CCOCC2)cc1	-1	-1	-1	-1	-2	0	.	.
Cc1ccc(OCC(=O)Nc2ccccc2F)cc1C	1	2	4	16*	2	3	13*	1
Cc1nn(-c2ccccc2)c(Cl)c1/C=N/NC(N)=O	-2	2	0	0	-2	-2	.	.
O=C(NNC(=O)c1ccc2nc[nH]c2c1)c1ccccc1	-2	0	0	-1	-3	-1	.	.
CCOC(=O)c1sc(NC(=O)c2cccs2)cc1C	-1	0	0	15*	-2	0	14*	1
COc1ccc(-c2nc3ccc(C)cn3c2Cc2ccccc2C(F)(F)F)cc1OC	-1	.	1	1	-1	-2	.	.
Cc1ccc(C(=O)Nc2ncc(C)s2)o1	0	1	2	20*	4	3	15*	1
Cc1ccc(NC(=O)c2noc3c2CCC3)cc1C	1	4	4.2*	19*	1	5	19*	1
COC(=O)[C@H](Cc1ccccc1)N1CC(N2CCCC2)CS1(=O)=O (some centres not stated)	-1	.	0	6	2	2	.	.
COC(=O)[C@]12C[C@H](CC(=O)NCc3cccc(C(F)(F)F)c3)C(=O)N(CCC3=CCCCC3)C1=C[C@H](COCc1ccccc1)O[C@@H]2C	-2	.	-1	-1	-5	-2	.	.
CCNC(=O)N1CCN(c2ccc(N3CCN(Cc4ccccc4)[C@@H](C)C3)c(C)c2)[C@H](C)C1	-2	.	-2	-2	-2	-2	.	.
COCCCNC(=O)c1ccc(Cn2c(=O)c3ccccc3n(Cc3ccc(C(C)C)cc3)c2=O)cc1	-1	.	0	0	1	-3	.	.
Cc1ccc(NC(=O)c2cc(F)c(F)cc2Cl)nc1	0	1	3	17*	-3	1	11*	0
COC(=O)C1=C(C)N(Cc2ccccc2C(F)(F)F)C(=NCc2ccccc2)NC1c1ccc(Cl)cc1 (configuration not stated)	-1	.	-1	3	-3	4	.	.
COC(=O)[C@@]12CCCCC=C1N(CCc1ccc(Cl)cc1)C(=O)[C@H]2CC(=O)NCC12CC3CC(CC(C3)C1)C2	-1	.	0	2	-3	0	.	.
Cc1oc(-c2ccc(-c3ccccc3)cc2)nc1CN1CCN(CC(=O)N(C)C)CC1	0	1	3	15*	3	6.5*	14*	1
CC1CCN(C(=S)NC(=O)c2ccc(C(C)(C)C)cc2)CC1	-1	0	0	-1	-4	-2	.	.
